# High-throughput results deposited in PubChem by The Scripps Research Institute Molecular Screening Center.
# Only some compounds are listed: those with a hit (about 3.4% of all), similar ones and a draw of the others.
# ADAM10 inh: inhibits human ADAM10; recombinant ADAM10, EDANS/DABCYL FRET peptide cleavage, 3 h; inhibition, % at 7 µM; 0.62% of 370,000 active; AID 720582;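 active means inhibition above a per-campaign cutoff equal to the mean of compounds falling between control-based bounds plus 3 SD, cut at about 20% in these data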
# ADAM17 inh: inhibitors of human ADAM17. 0.83% of 370,000 active. recombinant ADAM17, EDANS/DABCYL FRET peptide cleavage. inhibition, % at 6.95 µM. P78536;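 active means inhibition above the mean of compounds lying between control limits plus 3 SD, set per campaign, cut at about 8.5% in these data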
# PLC-gamma1 inh: PLC-gamma1 (human) inhibition, primary screen | purified PLC-gamma1, fluorogenic substrate, fluorescence | 0.84% of 370,000 active | P19174 | inhibition, % at 12.2 µM | AID 720700; in the data active means inhibition above about 9.5%
# proKLK7 act: activators of human kallikrein-7 zymogen. P49862. purified proKLK7, EDANS-DABCYL substrate fluorescence; 100% is mature enzyme control, 0% vehicle. activation, % at 7 µM. 0.9% of 370,000 active;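 active means activation above the mean of all tested compounds plus 3 SD, computed per campaign excluding outliers beyond control limits, cut at about 13% in these data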
# PLCb3 inh: PLC-beta3 (human) inhibition, primary screen | Q01970 | Purified PLC-beta3, fluorogenic substrate, fluorescence | inhibition, % at 12.2 µM | 0.18% of 370,000 active | AID 720704; in the data active means inhibition above about 11%
# sPLA2-III inh: Inhibits HGIII-sPLA2 liposome hydrolysis, primary screen; Q9NZ20; QFRET BODIPY PC-A2 liposome hydrolysis, fluorescence; inhibition, % at 12.2 µM; 0.56% of 370,000 active; AID 743126;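 active means inhibition above mean plus 3 SD of compounds lying within the high and low control bounds, cut at about 19% in these data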
# sPLA2 confirm: human GIII-sPLA2 inhibition, confirmation. shares compounds with sPLA2-III inh. 34% of 2,000 active. inhibition, % at 12.2 µM. recombinant hGIII-sPLA2, BODIPY PC-A2 QFRET fluorescence;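 active means mean inhibition across triplicates above the hit cutoff set in the earlier primary screen, cut at about 19% in these data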
# BODIPY interf: optically interferes with 535nm fluorescence in sPLA2 counter-screen; shares compounds with sPLA2-III inh; AID 743282; BODIPY FL product fluorescence interference, QFRET; inhibition, % at 12.2 µM; 8.5% of 2,000 active;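 active means average inhibition above the solvent-only control mean plus 3 SD, cut at about 6% in these data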
# 535nm interf DR: counter-screen for HGIII-sPLA2 inhibitors: 535nm fluorescence interference, dose response. shares compounds with sPLA2-III inh. BODIPY FL product fluorescence interference, cell-free. IC50, µM. 240 tested, under 10 active;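 active means IC50 at or below 10 µM; inactive means IC50 above 10 µM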
# Hits are given with their value; – = inactive; · = no result given.
SMILES,ADAM10 inh,ADAM17 inh,PLC-gamma1 inh,proKLK7 act,PLCb3 inh,sPLA2-III inh,sPLA2 confirm,BODIPY interf,others
Cc1ccc(NC(=O)NC(=S)NC(=O)c2ccccc2)cc1,–,–,–,–,–,23,–,–,
Cc1ccc(-c2nnc(SCC(=O)NC3CC3)n2N)cc1,–,–,–,–,–,–,·,·,
CC(C)N=C1NN=C(c2cccs2)C(CC(=O)O)S1 (configuration not stated),–,–,–,–,–,20.1,–,–,
CN(C)c1ccc(C(c2ccc(N(C)C)cc2)c2ccc([N+](=O)[O-])cc2)cc1,–,–,–,–,–,19.6,–,9.2,
CC(OC(=O)c1ccccn1)C(=O)Nc1ccc(C(F)(F)F)cc1 (configuration not stated),–,–,–,–,–,–,·,·,
Oc1ccc(Oc2ccccc2F)c2cccnc12,–,–,–,·,–,25.4,26.0,–,
COCCn1c(=NC(=O)c2ccc(S(=O)(=O)N3CCCc4ccccc43)cc2)sc2cc(S(C)(=O)=O)ccc21,–,–,–,–,–,19.8,–,–,
CN=c1scc(-c2ccccc2F)n1/N=C/c1ccc[nH]1,–,–,–,–,–,34.6,29.1,–,535nm interf DR=–
COC(=O)[C@]12C[C@H](CC(=O)N3CCSCC3)C(=O)N(Cc3cccc4ccccc34)C1=C[C@H](C(C)(C)C)O[C@@H]2C,–,–,–,–,–,–,·,·,
COc1cccc(C2=NN(C(=O)C3CC3)C(O)(C(F)(F)F)C2)c1 (configuration not stated),–,–,–,–,–,–,·,·,
S=c1nc[nH]c2c1[nH]c1ccc(Cl)cc12,–,–,–,–,–,20.0,–,–,
Cc1ccc2cc3cc(C(=O)N4CC(C)CC(C)C4)oc3nc2c1 (configuration not stated),–,–,–,–,–,–,·,·,
O=C(Nc1ccc(Cl)cc1)Nc1ccc(Cl)c(Cl)c1,–,–,–,–,–,–,·,·,
CN1C(=O)C(C)(C)c2cc(S(=O)(=O)N3CCCC(C(=O)Nc4ccc(Cl)cc4)C3)ccc21 (configuration not stated),–,–,–,–,–,–,·,·,
CC(C)(C)Nc1nc(Cl)nc(NC(C)(C)C)n1,–,–,–,–,–,22.6,–,–,
Cc1cccc(C(=O)NNC(=S)NC(=O)c2cccs2)c1,–,–,–,–,–,28,27,–,
Cc1cc([N+](=O)[O-])nn1CCCC(=O)Nc1ccc2c(c1)OCO2,–,–,–,–,–,–,·,·,
Cc1cc(C)cc(NC(=O)C(OC(=O)c2cc[n+]([O-])cc2)c2ccccc2)c1 (configuration not stated),–,–,–,–,–,–,·,·,
O=C(NC1CCCCN(Cc2ccc(OC(F)(F)F)cc2)C1=O)c1cccc(F)c1 (configuration not stated),–,–,–,–,–,–,·,·,
CC(COc1cccc(C(F)(F)F)c1)CN1CCC(C(O)(c2ccccc2)c2ccccc2)CC1 (configuration not stated),–,–,–,–,–,–,·,·,
O=C(c1cc2c(=O)n3ccccc3nc2s1)N1CCN(c2cccc(Cl)c2)CC1,–,–,–,–,–,–,·,·,
CCCCC(=O)NC(c1ccco1)c1cc(Cl)c2cccnc2c1O (configuration not stated),–,–,–,–,–,23,–,–,
CN(C)c1ccc(NC(=O)/C=C/c2c(Cl)cccc2Cl)cc1,–,–,–,–,–,30.6,–,8.4,
CCn1c(-c2cc3c(C(F)(F)F)nn(C)c3s2)n[nH]c1=S,–,–,–,–,–,20,34,–,535nm interf DR=–
C[C@H]1[C@@H](NS(=O)(=O)c2ccccc2[N+](=O)[O-])CC[C@@]23CCCN2C(=O)CCC[C@@H]13,–,–,–,·,–,–,·,·,
CN(C)S(=O)(=O)c1cccc(C(=O)Nc2ccc(N3CCOCC3)cc2)c1,–,–,–,–,–,25,–,–,
Cc1ccccc1-c1cccc2c3c([nH]c12)[C@@H]1C[C@H]2[C@@H](CN1CC3)[C@H](C)ON2C,–,–,–,–,–,–,·,·,
CCN1C(=O)c2cccc3c(S(=O)(=O)Nc4ccccc4OC)ccc1c23,–,–,–,–,–,–,·,·,
